We go through 47 molecules from ChEMBL document CHEMBL3988442, “University of Dundee, Small-Polar-MMV Screening Library” (2021).

The assay concerns Trypanosoma brucei. The experiment in a line: Trypanosoma brucei 72 hour study. Format: functional, organism-based. Set-up: scale not given: in the data most compounds retested in dose-response had high values.

Out of some 66,000 compounds screened, about 960 (1.5%) showed an effect of 50% or more. The sample holds strong results, similar compounds and a random draw of the others, so the mix is not that of the screen.

Turning to `CN1CCC(N2Cc3nc(N)ncc3C2=O)CC1`, where the note is “30.3 µM, […]”, the “Percent Effect” value came to -14.03%.

For `CCOCC1CN(C(=O)c2cnoc2C)Cc2cnn(C)c21.O=C(O)C(F)(F)F` (configuration not stated), the “Percent Effect” value (30.3 µM, […]) is given as -5.791%.

As for `Cc1nccn1CCCn1cncc1-c1ccc2c(c1)CC(C)N2C.Cl` (configuration not stated), where the note is “30.3 µM, […]”, the “Percent Effect” value is -10.42%.

Consider `CN(Cc1ccc(N(C)C)cc1)C(=O)CSc1ccc(Br)cc1`, for which the “Percent Effect” value (30.3 µM, […]) came out at 12.7%.

In the case of `O=C(NCCn1cccc1)C1CCCOC1` (configuration not stated), the “Percent Effect” value (30 µM, 30.03 µM) is 2.367%.

For `O=C(O)C(F)(F)F.O=C1COC2(CCN(Cc3ccoc3)CC2)CN1c1ccccc1`, the “Percent Effect” value (30 µM, 30.03 µM) is given as -9.648%.

For the molecule `O=C(Nc1nccs1)c1csc(NC2CCCC2)n1`, under “30 µM, 30.03 µM”, the “Percent Effect” value is reported as 93.86%.

On to `Cc1ccccc1N1CCN(c2nc(N(C)C)nc3c2CCNC3)CC1`, for which the “Percent Effect” value (30 µM, 30.03 µM) is -31.91%.

In the case of `CCCN1CCC(NC(=O)c2csc(C)c2-c2ccccc2)CC1`, where the note is “30.3 µM, […]”, the “Percent Effect” value amounted to -89.86%.

Consider `NCC(c1ccccc1)N1CCc2sccc2C1` (configuration not stated), for which, under “30 µM, 30.03 µM”, the “Percent Effect” value is reported as 35.83%.

In the case of `COc1ccc(CNC(=O)NCc2c(C)cc(C)[nH]c2=O)cc1`, the “Percent Effect” value (30 µM, 30.03 µM) came out at 50.39%.

As for `CN(C)C(=O)c1cccc(NC(=O)N(CCO)Cc2ccsc2)c1`, where the note is “30 µM, 30.03 µM”, the “Percent Effect” value is recorded as -3.434%.

On to `CCn1cc(S(=O)(=O)N2CCC(C)Sc3ccccc32)cn1` (configuration not stated), for which the “Percent Effect” value (30 µM, 30.03 µM) was -33.91%.

As to `CCCC(=O)N(CCCN1CCOCC1)c1nc2c(Cl)cccc2s1.Cl`, the “Percent Effect” value (30.3 µM, […]) came out at 55.71%.

For the molecule `c1ccc(-c2nnc3sc(CCN4CCCC4)nn23)cc1`, the “Percent Effect” value (30 µM, 30.03 µM) is recorded as -48.79%.

`COc1ccc(CC(=O)N2Cc3nccn3CC(CN(C)C)C2)cc1.O=C(O)C(F)(F)F` (configuration not stated): for the setting “30 µM, 30.03 µM”, the “Percent Effect” value is on record as -47.37%.

For the molecule `O=C(O)C(F)(F)F.O=C(O)C(F)(F)F.O=C(c1ccsc1)N1C[C@@H]2OCCN(CCN3CCCC3)[C@@H]2C1`, for the setting “30.3 µM, […]”, the “Percent Effect” value was -142.2%.

For the molecule `Cn1cc(CN2CCC(F)(F)C3(CCN(c4ncc(F)cn4)C3)C2)cn1.O=C(O)C(F)(F)F` (configuration not stated), the “Percent Effect” value (30.3 µM, […]) is recorded as -7.399%.

For the molecule `Cc1ccc(N2Cc3nc(=O)n(C(C)C)n3C2=O)cc1`, under “30 µM, 30.03 µM”, the “Percent Effect” value is recorded as -28.54%.

Consider `C/N=C1\c2cc3cc(OC)ccc3n2CCN1C.Cl`, for which the “Percent Effect” value (30 µM, 30.03 µM) is given as -36.23%.

In the case of `Cc1noc(C(C)N2CCN(CCC(=O)N3CCOCC3)CC2)n1` (configuration not stated), under “30 µM, 30.03 µM”, the “Percent Effect” value was -18.56%.

In the case of `CSc1nccc(N2C[C@@H](CN3CCCCC3)[C@@H](CO)C2)n1`, the “Percent Effect” value (30.3 µM, […]) is on record as -9.185%.

In the case of `CCSc1cncc(N2CCC(C(=O)NC(C)C(C)C)CC2)n1` (configuration not stated), for the setting “30.3 µM, […]”, the “Percent Effect” value was 8.608%.

In the case of `COc1c(C)cnc(CN(C)C2CCN(C3CCOCC3)CC2)c1C`, the “Percent Effect” value (30 µM, 30.03 µM) is -11.24%.

Turning to `CCOC(=O)C1(CCOC)CCN(Cc2nccn2CC)CC1`, the “Percent Effect” value (30.3 µM, […]) came out at -0.1521%.

With `CCCc1nnc(NCCc2noc(C3CCCC3)n2)o1`, the “Percent Effect” value (30 µM, 30.03 µM) is reported as -39.45%.

For the molecule `CCC(O)CN1CCN(C(=O)c2cnn(-c3ccccc3F)c2)CC1` (configuration not stated), under “30 µM, 30.03 µM”, the “Percent Effect” value is on record as 22.96%.

With `Cl.O[C@@H]1CN(Cc2ccc(F)cc2)CC[C@H]1NCc1ccccn1`, the “Percent Effect” value (30.3 µM, […]) is listed as 5.839%.

Regarding `O=C(O)C(F)(F)F.O=C(c1ccc(F)cc1)N1CCC2(CC1)CC(N1CCOCC1)C2`, the “Percent Effect” value (30.3 µM, […]) worked out at -59.01%.

On to `Cc1ccc(CNCc2cccc3cn[nH]c23)c(OC2CCOC2)c1` (configuration not stated), for which the “Percent Effect” value (30 µM, 30.03 µM) is given as -32.61%.

For `Cc1cnn(CCC(=O)N2CCN(C(=O)C3CC3)[C@@H]3CS(=O)(=O)C[C@@H]32)c1`, the “Percent Effect” value (30 µM, 30.03 µM) amounted to 64.13%.

For `Cc1nn(C)c2cnn(CC(=O)NCc3ccccc3F)c12`, the “Percent Effect” value (30.3 µM, […]) is -20.3%.

As for `CC[C@@H]1N(Cc2ccc(F)cc2)CCC[C@]12CCC(=O)N2CCOC.O=C(O)C(F)(F)F`, the “Percent Effect” value (30.3 µM, […]) is recorded as -80.81%.

With `CNC(=O)[C@@]12CCO[C@@H]1CCN(Cc1ccc3c(c1)OCO3)C2.O=C(O)C(F)(F)F`, for the setting “30.3 µM, […]”, the “Percent Effect” value came to -39.27%.

For the molecule `Fc1cccc(CN2CCC3(CCCN3c3ncccn3)CC2)c1.O=C(O)C(F)(F)F`, where the note is “30.3 µM, […]”, the “Percent Effect” value came to -16.3%.

As to `CCCn1cc(S(=O)(=O)N[C@H]2CN(CCO)C[C@@H]2C2CC2)cn1`, for the setting “30 µM, 30.03 µM”, the “Percent Effect” value is -20.35%.

`COc1cccc(-c2noc(C3CCN(Cc4cn(C)nc4C)C3)n2)c1` (configuration not stated): the “Percent Effect” value (30 µM, 30.03 µM) is given as 63.09%.

Consider `CN1C(=O)CC[C@@H]2[C@H]1CCN2S(=O)(=O)Cc1ccccc1`, for which the “Percent Effect” value (30 µM, 30.03 µM) is -49.38%.

With `Cc1cc(C)c(CNC(=O)NCc2ccc(F)c(C)c2)c(=O)[nH]1`, under “30.3 µM, […]”, the “Percent Effect” value stood at -14.44%.

For the molecule `COc1cc(OC)c(C2Nc3cc(Cl)ccc3C3=NCCN32)cc1OC` (configuration not stated), where the note is “30 µM, 30.03 µM”, the “Percent Effect” value is reported as 4.882%.

Take `CC(C)Oc1ncc(C(=O)N2CCC(N(C)C)CC2)cc1Cl`: the “Percent Effect” value (30.3 µM, […]) was 99.1%.

Take `COc1ccc(CN2CCC[C@H]2c2nc(-c3cncnc3N)no2)cc1`: under “30.3 µM, […]”, the “Percent Effect” value is given as -48.86%.

In the case of `CSc1nccc(N2CCC3(CCCN(CCc4ccccc4)C3)C2)n1` (configuration not stated), the “Percent Effect” value (30.3 µM, […]) was determined as 100.6%.

Turning to `CCCC(=O)N(C)Cc1nc(N2CCCC2)ncc1-c1ccncc1.Cl`, the “Percent Effect” value (30.3 µM, […]) is given as 24.09%.

In the case of `Cc1cccc2c1cnn2CCCNC(=O)C1CC1`, the “Percent Effect” value (30.3 µM, […]) is given as -16.1%.

Regarding `Cc1cncc(C(=O)N2C[C@H]3CCC[C@@]3(COc3ccccn3)C2)c1.O=C(O)C(F)(F)F.O=C(O)C(F)(F)F`, the “Percent Effect” value (30 µM, 30.03 µM) is given as 53.76%.

`CC(C)Nc1cc(-c2c[nH]nc2C2CCN(C(=O)C3CCC3)C2)ccn1` (configuration not stated): the “Percent Effect” value (30.3 µM, […]) worked out at 100.4%.
